Source: PubChem BioAssay
ATXN viability = cell viability loss in ATXN counter-screen; S2 cells (HEK-293 line with an ATXN2-luciferase reporter) viability, CellTiter-Fluor protease fluorescence, 24 h; Potency, µM (top dose mostly 56.7 µM), actives largely listed as cytotoxic; 400,000 tested, 0.49% active; note: nearly all actives have a fitted effect of over 40% in size
HepG2 viability = counter-screen for TGF-b inhibitors: cytotoxicity in HepG2 cells | HepG2 CAGA-GFP viability, ATP luminescence, 18 h | Potency, µM (highest dose often 46.1 µM), hits mostly cytotoxic | 410,000 tested, 0.76% active | AID 588856
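CellTiter-Glo luminescence gave cytotoxicity after 18 hours at 37 degrees C. The cells were HepG2 CAGA-GFP in 1% FBS DMEM, stimulated with 500 pg/mL TGF-beta after compound addition. %Activity was normalised to no-cell wells (complete cell-killing) and DMSO (no toxicity), and curves were fitted and classified.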
TGFb inhibitor = TGF-b pathway inhibition; 410,000 tested, 1.2% active; AID 588855; Potency, µM (top dose mostly 46.1 µM), usual class: inhibitors; HepG2 CAGA-GFP TGF-b/SMAD3 reporter, GFP fluorescence, 18 h; TGF-beta stimulated, 500 pg/mL final; note: nearly all actives have a fitted effect of over 65% in size
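GFP signal (ex488/em500-530) from TGF-beta-stimulated HEPG2 CAGA-GFP cells, 500 pg/mL final, 18 h at 37 degrees C in DMEM plus 1% FBS, normalized to unstimulated and DMSO-stimulated controls.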
ATXN2 expr inh = inhibitors of ATXN2 expression | 360,000 tested, 0.72% active | HEK-293 ATXN2-luciferase reporter, luminescence, 24 h | Potency, µM (titrated, usually from 57 µM), most hits filed as inhibitors | AID 1745845; note: nearly all actives have a fitted effect of over 55% in size
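ATXN2-luciferase reporter cells (luciferase flanked by upstream and downstream ATXN2 gene portions) were treated 24 h at 37 °C with compounds at up to 57 uM. SteadyGlo luminescence gave expression; GF-AFC fluorescence gave viability.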
D3 antag = D3 dopamine receptor (human) antagonism. P35462. D3R cells, DiscoveRx beta-arrestin luminescence, antagonist mode; hits give low values. max response, negative = inhibition, %. 360,000 tested, 2.5% active. AID 652054; in the data active = max response below about -50%; inconclusive = no clear call, values can overlap the other calls
Target sequence (P35462 whole entry, looked up): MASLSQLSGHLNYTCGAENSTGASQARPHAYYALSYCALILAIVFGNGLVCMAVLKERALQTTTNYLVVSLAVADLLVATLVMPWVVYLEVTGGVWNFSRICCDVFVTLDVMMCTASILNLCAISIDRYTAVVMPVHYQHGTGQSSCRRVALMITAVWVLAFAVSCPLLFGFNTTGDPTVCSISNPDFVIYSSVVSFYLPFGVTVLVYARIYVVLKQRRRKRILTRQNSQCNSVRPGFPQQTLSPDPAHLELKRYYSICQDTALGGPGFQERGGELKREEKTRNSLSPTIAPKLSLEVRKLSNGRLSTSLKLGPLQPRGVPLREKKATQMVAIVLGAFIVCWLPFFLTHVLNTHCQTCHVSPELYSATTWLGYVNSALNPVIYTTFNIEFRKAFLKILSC
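Cells plated overnight at 1500 cells/well, then exposed to library compounds with dopamine controls for 90 minutes at 37 degrees C. DiscoveRx reagent added for 30–60 minutes at room temperature; luminescence read, quantitative HTS format.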
D3 ag = D3 dopamine receptor (human) agonism. P35462. max activation, %. D3R DiscoveRx beta-arrestin cells, luminescence, 90 min. 410,000 tested, 0.58% active; in the data active = max activation above about 30%
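Agonist-mode cell screen: cells plated at 1500/well and incubated overnight at 37 °C, then exposed to library compounds for 90 min at 37 °C. Detection reagent was added for 30–60 min at room temperature, and luminescence was read.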
A number is an active result; i = inactive; ? = inconclusive; nt = no result given; ! = repeats disagree; [ ] = remark or other dose. An excerpt weighted towards active compounds, which were near 4.8% of everything screened. Unless noted, calls come from the whole dose curve; as a rule, active = well fitted curve in the direction sought with a large enough effect; inconclusive = small, poorly fitted or top-dose-only effect, or another doubt; inactive = no such curve, though single readings can be large; an effect the other way counts as inactive or inconclusive.

SMILES	ATXN viability	HepG2 viability	TGFb inhibitor	ATXN2 expr inh	D3 antag	D3 ag
Cc1ccc2c(c1)C1CN(C)CCC1N2C(=O)c1ccco1 (configuration not stated)	i	i	i	i	i	i
Cc1cccc(C(=O)Nc2nnc(SCC(=O)NCc3ccco3)s2)c1	i	i	?	i	i	i
CCCCNC(C)Cc1ccccc1 (configuration not stated)	i	i	i	i	-51	i
Cc1ccc(CC(=O)N2CCN(Cc3ccccc3)CC2)cc1	i	i	i	nt	i	i
O=C1/C(=C/c2ccc(N(CCCl)CCCl)cc2)Cc2ccccc21	nt	i	i	nt	nt	nt
COc1cc(NC(=O)c2cccc3c(-c4cccnc4)coc23)cc(OC)c1OC	?	i	i	11µM	i	i
COc1ccc(OC)c(C(O)C2CCCCN2)c1 (configuration not stated)	i	i	i	i	-61	i
Cc1ccccc1S(=O)(=O)N1C[C@H]2[C@H]3C(=O)N(C4CCCCC4)C(=O)[C@H]3CC(=O)[C@H]2[C@@H]1c1ccc(Cl)cc1	i	i	?	i	i	i
COc1ccccc1N1CCN(Cc2ccccc2Cl)CC1	i	i	i	i	-88	i
O=[N+]([O-])c1ccc(CN2CC=C(c3ccccc3)CC2)cc1	i	i	i	i	-55	i
C=CCc1ccccc1OCCn1c(C2CC(=O)N(Cc3ccc(F)cc3)C2)nc2ccccc21 (configuration not stated)	nt	i	16µM	?	nt	i
O=C(CNS(=O)(=O)c1ccc(Br)s1)N1CCC2(CC1)OCCO2	i	i	i	i	-55	i
Clc1cccc(N2CCNCC2)c1	i	i	i	i	-76	i
CCCc1[nH][nH]c(=O)c1C(c1ccc(Cl)cc1)C(C#N)C#N (configuration not stated)	?	i	i	i	i	i
CCOC(=O)N1CCC(NC(=O)c2ccc3c(c2)N(Cc2cccc(C)c2)C(=O)c2ccccc2S3(=O)=O)CC1	i	i	?	i	nt	i
C=CC[C@@H](CC(=O)N(CCO)Cc1ccccc1)C(=O)NC[C@@H](OC(=O)[C@@H](CC=C)CC(=O)OC(C)(C)C)c1ccccc1	20µM	i	i	?	i	i
Clc1ccccc1CN1CCN(c2cccc3[nH]ccc23)CC1	i	i	i	i	-80	i
CCOc1ccc(N(C(C)C(=O)Nc2cc(Cl)ccc2OC)S(C)(=O)=O)cc1 (configuration not stated)	?	i	?	i	nt	i
CC[C@H]1CN(C)CCc2c([nH]c3ccccc23)C(=O)C[C@@H]1/C(=C\OC)C(=O)OC	i	i	i	i	-51	i
Nc1ccc(N2CCN(Cc3ccccc3Cl)CC2)c(Cl)c1	i	i	i	i	-57	i
CC(C)CCOC(=O)c1c(N)n(CC2CCCO2)c2nc3ccccc3nc12 (configuration not stated)	i	i	11µM	i	i	i
Cc1cc(C)cc(N2C(=O)NC(=O)/C(=C\c3cccn3-c3ccccc3)C2=O)c1	?	i	?	?	?	i
O=[N+]([O-])/C=C/c1c(Cl)cccc1Cl	nt	10µM	2.8µM	?	i	i
CCC1(c2ccccc2)C(=O)NC(=O)N(C(=O)c2ccccc2)C1=O (configuration not stated)	nt	nt	nt	nt	nt	i
Cc1ccc2c(c1)C(Cc1nc3ccccc3c(=O)n1-c1ccc(Br)cc1)C(=O)N2 (configuration not stated)	25µM	i	?	i	nt	i
SMILES	ATXN viability	HepG2 viability	TGFb inhibitor	ATXN2 expr inh	D3 antag	D3 ag
Cc1ccccc1CN1Cc2cnnn2-c2ccccc2C1C#N (configuration not stated)	nt	i	?	?	-115	i
C[CH2][Hg][S]c1ccccc1C(=O)O	4.47µM	2.51µM	4.47µM	6.31µM	-64.2	i
Clc1ccc(N2CCN(Cc3ccccc3Cl)CC2)cc1	i	i	i	i	i	i
O=C1C(Cl)=CC(=Nc2ccc(O)cc2)C=C1Cl	?	i	?	i	?	i
CCOc1ccc(-n2c(/C=C/c3ccccc3)nc3ccccc3c2=O)cc1	nt	i	i	nt	nt	i
CCCCCCC[n+]1ccc(-c2cc[n+](CCCCCCC)cc2)cc1	i	i	i	i	i	i
NCC(=O)c1ccc2ccccc2c1	nt	i	i	nt	nt	nt
CC1=C(/C=C/c2ccccc2)CCN(C)C1	i	i	i	i	-63	i
CC(C)(N)Cc1ccccc1Cl	i	nt	nt	i	nt	nt
COc1ccccc1N1CCN(Cc2c(F)cccc2F)CC1	i	i	i	i	-69	i
O=c1[nH]c2ccccc2n1C1CCN(Cc2ccc(-c3nc4ccccc4nc3-c3ccccc3)cc2)CC1	?	nt	nt	i	-92	i
CC/C(=C(\c1ccc(O)cc1)c1ccc(OCCN(C)C)cc1)c1ccccc1	nt	i	?	?	i	i
COc1ccccc1N1CCN(Cc2ccc(Br)cc2)CC1	i	i	i	nt	-110	i
Oc1ccc(Cl)cc1Cc1cc(Cl)ccc1O	?	i	?	28.2µM!	i	i
Cc1ccc(/C=C2\C(=O)NC(=S)N(c3ccccc3F)C2=O)s1	?	i	?	31.6µM	i	i
CCc1nc2ccc(C(=O)N3CCN(C(=O)c4ccco4)CC3)cn2c1N(C)Cc1ccc(OC)cc1	i	i	?	i	i	i
CN1CCC(OC(=O)Cc2ccccc2)CC1	i	i	i	nt	i	i
CC(C)N(Cc1ccccc1)C(=O)CCS(=O)(=O)c1ccc2c(c1)oc(=O)n2C	i	i	i	i	i	i
O=C(CN1CC=C(c2ccccc2)CC1)NC(=O)NCc1ccccc1	i	i	i	i	i	i
COc1cccc(OC)c1C1=NCC(=O)Nc2c1oc1ccc(Br)cc21	?	i	16µM	i	?	i
CCCCCc1cc(O)c2c(c1)OC(C)(C)c1ccc(C)cc1-2	?	nt	nt	nt	nt	i
CN(C)c1ccc(CN2CC=C(c3ccc(F)cc3)CC2)cc1	i	i	i	i	-88	i
Cc1ccccc1-c1nc(CS(=O)CC(=O)N2CCN(c3cc(Cl)ccc3C)CC2)c(C)o1 (configuration not stated)	i	i	?	i	nt	i
CCOP(=O)(OCC)O/C(=C/Cl)c1ccc(Cl)cc1Cl	nt	nt	nt	nt	nt	i
c1ccc(N2CCNCC2)cc1	i	nt	nt	i	nt	nt
SMILES	ATXN viability	HepG2 viability	TGFb inhibitor	ATXN2 expr inh	D3 antag	D3 ag
O=C1NC(=S)NC(=O)C1=Cc1cccn1-c1ccc(O)cc1	19µM	i	?	24µM	i	i
CCOc1ccc(-n2c(-c3cccs3)nc3ccccc3c2=O)cc1	i	i	i	?	i	i
CCn1nc(-c2cccs2)nc2c(=O)n(C)c(=O)nc1-2	i	0.35µM	?	i	-81	i
O=[N+]([O-])c1ccc(NC2CCN(Cc3ccccc3)CC2)c2ccncc12	?	i	i	i	-73.7	i
COc1ccccc1N1CCN(Cc2cccc(OC)c2O)CC1	i	i	i	i	-101	i
O=[N+]([O-])c1ccc(-[n+]2c(-c3ccccc3)cc(-c3ccccc3)cc2-c2ccccc2)cc1	i	i	i	nt	i	i
